# Reference: PubChem BioAssay (NCI)
# This is part of a sample that, as a whole, favours compounds with a hit. Of some 83,000 tested, about 20% had one in any assay.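 The endpoint reported here, percent growth, reads 100 for growth as untreated, 0 for no net growth and -100 for all cells dead.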 A number with no mark means an inactive call. The source made the active and inactive calls. The calls were made as follows: active = growth percent below 10; inactive = the rest.
# Legend:
# Test in all cases: NCI-60 one-dose screen, 48 h (100 = growth as untreated, 0 = no growth, -100 = all killed)
# Details in all cases: 10 µM unless noted
# SK-MEL-2 melanoma = tested on: SK-MEL-2 melanoma
# EKVX NSCLC = tested on: EKVX NSCLC
# SN12C renal = tested on: SN12C renal
# UO-31 renal = tested on: UO-31 renal
# TK-10 renal = tested on: TK-10 renal
# ACHN renal = tested on: ACHN renal
# CAKI-1 renal = tested on: CAKI-1 renal
# A498 renal = tested on: A498 renal
# HL-60(TB) leukemia = tested on: HL-60(TB) leukemia
# CCRF-CEM leukemia = tested on: CCRF-CEM leukemia
# MOLT-4 leukemia = tested on: MOLT-4 leukemia
# SR leukemia = tested on: SR leukemia
# RPMI-8226 leukemia = tested on: RPMI-8226 leukemia
# OVCAR-8 ovarian = tested on: OVCAR-8 ovarian
# OVCAR-5 ovarian = tested on: OVCAR-5 ovarian
# OVCAR-4 ovarian = tested on: OVCAR-4 ovarian
# SK-OV-3 ovarian = tested on: SK-OV-3 ovarian
# IGROV1 ovarian = tested on: IGROV1 ovarian
# OVCAR-3 ovarian = tested on: OVCAR-3 ovarian
# HS 578T breast = tested on: HS 578T breast
Structure (SMILES),growth (SK-MEL-2 melanoma),growth (EKVX NSCLC),growth (SN12C renal),growth (UO-31 renal),growth (TK-10 renal),growth (ACHN renal),growth (CAKI-1 renal),growth (A498 renal),growth (HL-60(TB) leukemia),growth (CCRF-CEM leukemia),growth (MOLT-4 leukemia),growth (SR leukemia),growth (RPMI-8226 leukemia),growth (OVCAR-8 ovarian),growth (OVCAR-5 ovarian),growth (OVCAR-4 ovarian),growth (SK-OV-3 ovarian),growth (IGROV1 ovarian),growth (OVCAR-3 ovarian),growth (HS 578T breast)
CC[C@H](C)[C@H](NC(=O)[C@H]1CCCCN1C)C(=O)N(C)[C@H](CCc1nc(C(=O)N[C@@H](Cc2ccccc2)C[C@H](C)C(=O)O)cs1)C(C)C,32.3%,47.7%,46.8%,49%,49.4%,47%,51.2%,-7.5% (active),-34.5% (active),14.9%,20.4%,18.6%,25.2%,15.8%,46.8%,43.8%,12.3%,41.5%,-4.67% (active),27.7%
Cc1cc[c-]cc1.Fc1c[c-]c(-c2ccccn2)c(F)c1.[Pt+2].c1ccc([PH+](c2ccccc2)c2ccccn2)cc1,71.8%,65.3%,52.1%,58.4%,75.9%,69%,54.7%,82.7%,38.2%,19.9%,26%,42.5%,15.9%,34%,63.9%,57.1%,91.7%,53.2%,46.1%,39.1%
N#CCc1ccc(CC#N)cc1,99.4%,97.7%,86.7%,89.8%,100%,103%,97.1%,78.8%,92.9%,100%,99.9%,97.9%,98.8%,104%,104%,119%,98.5%,109%,110%,96.6%
N[C@@H](CCC(=O)CCl)C(=O)O,87.6% [20 µM],101% [20 µM],89% [20 µM],91% [20 µM],101% [20 µM],97.9% [20 µM],97% [20 µM],110% [20 µM],101% [20 µM],97.6% [20 µM],99.9% [20 µM],71.3% [20 µM],111% [20 µM],108% [20 µM],98% [20 µM],112% [20 µM],108% [20 µM],99.5% [20 µM],110% [20 µM],109% [20 µM]
CC[C@H](C)[C@H](NC(=O)[C@H]1CCCCN1C)C(=O)N(C)[C@H](C[C@@H](OC(C)=O)c1nc(C(=O)N[C@@H](Cc2ccccc2)C[C@H](C)C(=O)O)cs1)C(C)C,2.53% (active),38.4%,47.5%,38.2%,22.8%,14.3%,35.9%,-2.03% (active),-29.8% (active),7.95% (active),12.8%,2.65% (active),34.1%,21%,57.7%,52.6%,12.3%,30.2%,-4.44% (active),25.3%
C[C@]12CC[C@H]3[C@@H](CC=C4c5nc(-c6ccc(Br)cc6)sc5CC[C@@]43C)[C@@H]1CC[C@@H]2O,101%,109%,91.4%,95.6%,110%,93.4%,85.4%,107%,94.3%,96.1%,89.2%,98.2%,54.6%,106%,90%,95.1%,95.1%,99.1%,103%,74%
CC[C@H](C)[C@H](NC(=O)[C@H]1CCCCN1C)C(=O)N(C)[C@H](C[C@@H](OC(C)=O)c1nc(C(=O)NC23C4C5C2C2C3C4C52C(=O)OC)cs1)C(C)C (stereo partly drawn),39.7%,36.2%,32.5%,33.4%,36.7%,16.2%,28.9%,3.94% (active),-32.8% (active),6.99% (active),8.38% (active),2.77% (active),29.2%,16.5%,55.7%,50.3%,34.4%,21.9%,-7.47% (active),34.3%
COC12CC3(C)C(C4=CC(=O)OC4)CCC3(O)C3CCC4=CC(=O)CCC4(CO1)C32 (stereo not drawn),24.9%,103%,105%,80.7%,101%,96.8%,105%,120%,123%,116%,119%,117%,118%,99.9%,99.5%,105%,117%,,118%,103%
O=P(O)(Nc1ccccc1)Nc1ccccc1,134%,80.6%,99.9%,81.7%,106%,95.9%,77.2%,89.3%,74%,99.3%,43.6%,104%,91.8%,103%,90.1%,99.9%,110%,90.6%,94.4%,94.5%
CCCCn1c(=O)c(C(=O)NCc2ccccc2Cl)c(O)c2ccccc21,94.3%,56.5%,76.7%,73.4%,84.3%,81.3%,79.6%,71.2%,60.7%,43.7%,58.4%,60.4%,40.1%,81.1%,109%,82.4%,80.8%,74.9%,78.9%,101%
O=C=Nc1ccc(Br)cc1,109%,102%,111%,102%,109%,114%,104%,94.2%,96.4%,103%,111%,98.5%,98.9%,107%,109%,98.5%,99.1%,112%,105%,106%
N#CC(NC(=O)CCl)=C(Cl)Cl,51.5%,-45.3% (active),29%,-40% (active),-13.1% (active),-88.7% (active),-99.4% (active),63.4%,-58.3% (active),-21.9% (active),-33.6% (active),-18.2% (active),-22% (active),-39.3% (active),44.4%,21.1%,88.5%,-38.6% (active),-30.9% (active),14.8%
Cc1ccc(P(=O)(O)O)cc1,109%,100%,97.7%,96.6%,102%,109%,97.2%,115%,107%,114%,116%,97.9%,112%,110%,114%,101%,128%,,118%,97.7%
CC[C@H](CC[C@@H](C)[C@H]1CC[C@H]2[C@@H]3CC[C@H]4C[C@]5(CC[C@]4(C)[C@H]3CC[C@]12C)OO[C@](C)(C(F)(F)F)O5)C(C)C,101%,96.2%,81.2%,78.8%,109%,98.7%,81.7%,97.3%,106%,100%,95%,93.9%,98.3%,97%,74.3%,88.4%,89.9%,79.3%,93.2%,99.8%
